Screens (PubChem)
Rows were chosen to be rich in hits. Some 1.8% of all compounds tested hit in one or more screens of this group.
BRCA1 expr act = increases BRCA1 expression | MCF7-BRCA1-FFLuc reporter, luminescence, 48 h; response scale: scaled: vehicle 0%, 10 µM genistein 100% | Potency, µM (top dose mostly 46.1 µM), actives largely listed as activators | hit rate 1.1% among 380,000; further: nearly all actives have a fitted effect of over 80% in size
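Cells: MCF7-BRCA1-FFLuc, 2000/well. Exposure: 48 h, 37 °C, 5% CO2. Read: luminescence, 15 min post-substrate. Controls: genistein 10 microM (maximal activation), DMSO (neutral).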
A-T KAP1 phos = potential ataxia-telangiectasia treatment; F2112 A-T fibroblasts, KAP-1 phosphorylation AlphaLISA; neocarzinostatin DNA damage 30 min before lysis; Potency, µM (series often up to 57.5 µM), hits mostly activators; AID 485349; hit rate 0.19% among 320,000; further: nearly all actives have a fitted effect of over 45% in size
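ATM-like activity read as KAP-1 phosphorylation via AlphaLISA donor/acceptor antibody pairs after lysis and 6 hr at 25C. Cells were ATM-null patient fibroblasts (F2112, hTERT), dosed 60 min, then exposed to the DSB inducer NCS for 30 min.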
Mm-Cpn inhibitor = blocks the Methanococcus maripaludis chaperonin Mm-Cpn; purified Mm-Cpn ATPase, ADP Transcreener TR-FRET; Potency, µM (series often up to 76.9 µM), usual class: inhibitors; hit rate 0.031% among 330,000; further: nearly all actives have a fitted effect of over 80% in size
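Purified archaeal chaperonin (25 nM final) was preincubated with compound for 10 min at 37°C, then ATP (10 uM final) was added for 30 min at 37°C in Tris pH 7.4/KCl/MgCl2/DTT buffer. ADP was quantified by HTRF Transcreener TR-FRET.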
Akt phos inh = Akt phosphorylation inhibition | Neuro2A IGF-stimulated pAkt S473 HTRF, 20 min; hits give low values | activity change, % for hits at 50 µM | hit rate 0.32% among 360,000 | AID 651550; in the data active means activity change below about -80%; inconclusive means mostly about -51% to -80%
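Single-point screen (50 µM final compound) in Neuro2A cells stimulated 20 min with 6 nM IGF at 37 deg C. After lysis, Ser473-phosphorylated Akt read by HTRF (ex 330 nm, em 615/665 nm) as the 665/615 ratio.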
CCT modulator = modulators of cytosolic chaperonin (CCT/TRiC) activity; purified chaperonin ATPase assay, HTRF ADP detection, 30 min; activity change, % (test concentration not listed), hits read low; hit rate 0.3% among 360,000; in the data active means activity change below about -30%
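ATPase activity: ADP formed was measured by HTRF Transcreener (665/615 nm ratio) after 30 min at 37 deg C with 10 uM ATP. Compounds screened at one 76 uM concentration against 40 or 20 nM TRiC in Tris pH 7.4/KCl/MgCl2/DTT buffer.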
Hits are given with their value; n = inactive; u = inconclusive; x = not tested or not shown; [ ] = another dose, or the depositor's remark. Unless noted, the call rests on the fitted dose curve; in most records, active means well fitted curve in the direction sought with a large enough effect; inconclusive means small, poorly fitted or top-dose-only effect, or another doubt; inactive means no such curve, though single readings can be large; an effect the other way counts as inactive or inconclusive.

SMILES	BRCA1 expr act	A-T KAP1 phos	Mm-Cpn inhibitor	Akt phos inh	CCT modulator
O=C1NC(=Nc2ccc(F)cc2)CS1	n	n	n	n	n
c1ccn2c(SCc3cn4ccsc4n3)nnc2c1	5µM	n	n	n	n
Cc1cc(NC(C)c2ccccc2)n2ncc(-c3ccccc3)c2n1 (stereo not given)	6.3µM	n	n	n	n
CCN(CC)c1ccc(C(=O)Nc2ccccc2)cc1[N+](=O)[O-]	10µM	n	n	n	n
CNC(=O)C1CCC(=O)N1Cc1ccc(C)cc1 (stereo not given)	n	n	n	x	n
COc1ccc2oc(=Nc3ccc(C(=O)O)cc3)c(C(=O)NCc3ccco3)cc2c1	n	n	n	n	n
CCCCCCCCCCC(C)(C)C(=O)Nc1c(OC)cc(OC)cc1OC	n	x	x	x	x
COC(=O)c1ccc(NC(=O)CN2C(=O)CC(c3ccccc3)Sc3ccccc32)cc1 (stereo not given)	n	x	x	x	x
O=C(C[N+]1(CCO)CCOCC1)c1cccs1	n	x	x	x	x
COC(=O)CC1Oc2ccc(F)cc2-n2cc(-c3ccc(Cl)cc3)nc21 (stereo not given)	n	x	x	x	x
c1ccc(COc2ccc(-c3csnn3)cc2)cc1	5.6µM	n	n	n	n
O=C(Nc1ccccc1)N1CCC(c2ccccc2)C1 (stereo not given)	3.16µM	n	n	n	n
COc1cccc(OC)c1C(=O)NC(=S)Nc1ccc2c(c1)Cc1ccccc1-2	n	x	u	-115%	n
COc1ccc(-c2csc(C(O)c3ccccc3)n2)cc1 (stereo not given)	u	x	x	n	n
O=C(CSc1ncccn1)NC(=O)Nc1ccc2c(c1)OCCO2	13µM	n	n	n	n
Cc1ccccc1C(=O)Nc1nnc(CC(=O)N/N=C/c2ccco2)s1	n	16µM	n	n	n
Cc1ccc(/C(O)=C2\C(=O)C(=O)N(CCCN3CCOCC3)C2c2ccccc2F)cc1 (stereo not given)	n	x	x	n	-40
CC(=O)N(O)c1ccc(/C=C2\C=Cc3ccccc32)cc1	n	x	x	x	x
CCOC(=O)n1cnc2nc(N)nc(SC)c21	n	x	x	n	n
CC(C)C[C@H](N)c1nnc(SCc2ccc(Cl)cc2)o1	n	39.8µM	n	n	n
COc1ccc(C(=O)NC(=S)NC(C)(C)C)cc1Br	11µM	n	n	n	n
CC(C)CC(NC(=O)c1cccc(Cl)c1)C(=O)O (stereo not given)	n	n	n	n	n
CC1CCCCN1CCNC(=O)C1CCN(S(=O)(=O)c2cccc3nsnc23)CC1 (stereo not given)	n	n	n	x	-34.5
Cc1ccc(Sc2c(C)nn(C(=O)c3ccc(Cl)cc3)c2C)cc1	n	x	x	x	x
COc1ccc(/C=C/C(=O)Nc2cccc(C(C)=O)c2)cc1	4.5µM	n	n	n	n
SMILES	BRCA1 expr act	A-T KAP1 phos	Mm-Cpn inhibitor	Akt phos inh	CCT modulator
O=C(Nc1ccc2c(c1)OCO2)N1CCN(c2ccccc2Cl)CC1	10µM	n	n	n	n
CSCC(=O)N1CCc2ccc(NC(=O)c3ccccc3Cl)cc2C1	10µM	n	n	n	n
CNc1ccc(C=O)cc1I	n	x	x	x	x
CS(=O)(=O)NCCSCc1ccc(Cl)cc1	n	n	n	-108%	n
Cn1c(SCC(=O)c2ccccc2)nnc1-c1cccs1	10µM	n	n	n	n
CCCn1c(SCC(=O)NCc2ccco2)nnc1C(C)C	n	n	n	n	-42
Cc1cccc(-n2ncc(C#N)c2N)c1	n	n	n	n	n
O/N=C1\CCc2cc(Cl)ccc21	n	n	n	-102%	n
COC(=O)c1sc(NC(=O)c2ccoc2C)nc1C	n	n	n	n	n
CC(=O)Nc1cc(NC(C)=O)c(N=Nc2ccccc2)cc1C	3.5µM	n	n	n	n
COC(=O)C(C(=O)OC)C1C=CCN(C(C)=O)C1 (stereo not given)	n	x	x	n	n
O=C(NC1CCCC1)c1cc2cc(Br)ccc2o1	3.2µM	n	n	n	n
Cc1ccc(OCCSc2nc(N)cc(N)n2)cc1	u	n	n	n	n
CCOCC(=O)Nc1c(C(=O)Nc2ccc3c(c2)OCCO3)oc2ccccc12	2µM	n	n	n	n
